Here are results for 17 molecules from PubChem BioAssay.

For test [1], the system named is XIP peptide (Xip251-270) binding. Nature of the test: XIP fragment 251-270 binding compounds – biochemical, small-molecule microarray, fluorescence 635/667 nm, 0.1 µg/mL protein, primary screen (AID 1182). The note with it: fluorescent protein binding, 635 nm, higher = more signal, called active from +8 up or from −8 down.
The test system of test [2] is XIP peptide (Xip251-270). Nature of the test: compounds binding XIP fragment 251-270 – biochemical, small-molecule microarray, fluorescence 635/667 nm, 0.5 µg/mL protein, primary screen (AID 1183). The following applies: fluorescence 635 nm, higher = more signal.
The nature of test [3]: blood-stage malaria parasite viability loss – strain 3D7, DAPI fluorescence, 100 nL, primary screen (AID 1184).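 Note: parasites grown inside human red blood cells in medium with human serum.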 The following applies: P. falciparum 3D7 growth, 3 d, higher = more signal.
For test [4], the target named is Homeobox protein Hox-A13 (Mus musculus) (UniProt Q62424). Nature of the test: disruptors of Hoxa13 oligonucleotide interaction – biochemical, fluorescence polarization, labeled oligonucleotide, primary screen (AID 1185). The note with it: Hoxa13:DNA binding, 15 min, higher = more signal, called active from +8 up or from −8 down. For orientation: Fluorescence polarisation rises when a labelled molecule tumbles more slowly, as on binding a larger partner.
Chain of Homeobox protein Hox-A13 (Mus musculus) (Q62424 whole entry, looked up): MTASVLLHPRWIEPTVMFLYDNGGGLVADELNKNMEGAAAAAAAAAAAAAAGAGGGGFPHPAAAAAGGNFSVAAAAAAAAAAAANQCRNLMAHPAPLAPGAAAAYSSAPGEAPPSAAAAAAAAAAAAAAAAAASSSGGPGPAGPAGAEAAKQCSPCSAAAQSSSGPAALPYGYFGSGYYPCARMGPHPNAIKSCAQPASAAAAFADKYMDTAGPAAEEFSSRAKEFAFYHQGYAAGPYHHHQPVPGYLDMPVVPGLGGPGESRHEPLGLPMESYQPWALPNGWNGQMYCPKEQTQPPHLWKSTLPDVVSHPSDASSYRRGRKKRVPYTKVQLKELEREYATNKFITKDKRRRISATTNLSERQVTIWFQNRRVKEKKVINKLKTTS

Test [5] in a line: blockers of DNA damage checkpoint Chk1 activation – imaging, HeLa, hydroxyurea, phospho-Chk1 antibody, percent positive cells, primary screen (AID 1186). The following applies: hydroxyurea-induced phospho-Chk1 immunofluorescence imaging, higher = more signal.
The nature of test [6]: blockers of DNA damage checkpoint Chk1 activation – imaging, HeLa, hydroxyurea, phospho-Chk1 nuclear intensity, primary screen (AID 1187). The note with it: hydroxyurea-induced phospho-Chk1 immunofluorescence imaging, higher = more signal.

The structures appear in SMILES notation. Active and inactive are the calls of the source. Unless noted, the rule behind the calls is not given here.

Consider `CN(C)CCCC[C@@H]1NC(=O)[C@H]2C[C@@H](C(=O)NCCCCCCNC(=O)CS)[C@@H](c3ccc(O)cc3)N2C1=O`, for which the composite z-score in test [1] was 1.44 (inactive); in test [2], 0.868. In addition, the z-score in test [3] is 0.323; in test [4], -2.87 (inactive); in test [5] it was -0.346 (inactive); in test [6], 0.128 (inactive).
For `NC(=O)NCC#Cc1ccc2c(c1)[C@]1(C(=O)N2)[C@H](c2ccc(OCCO)cc2)N2[C@H](c3ccccc3)[C@H](c3ccccc3)OC(=O)[C@H]2[C@@H]1C(=O)N1CCN(c2ncccn2)CC1`, the composite z-score in test [1] is 0.0244 (inactive); in test [2], 0.353. For the same molecule, the z-score is 0.149 in test [3], 0.314 (inactive) in test [4], 0.432 (inactive) in test [5] and 1.09 (inactive) in test [6].
On to `C=CCNC(=O)[C@@H]1[C@H]2C(=O)O[C@H](c3ccccc3)[C@H](c3ccccc3)N2[C@H](c2ccc(O)cc2)[C@@]12C(=O)Nc1ccc(C#CCCO)cc12`, for which the figures for the composite z-score in test [1] and in test [2] were 3.57 (inactive) and 0.693, respectively. Moreover, the z-score in test [3] was -0.37; in test [4], -5.14 (inactive); in test [5], -0.154 (inactive); in test [6], -0.0542 (inactive).
Consider `COCCCNC(=O)[C@@]1(Cc2ccccc2I)c2ccccc2C(=O)N(Cc2ccccc2Cl)[C@H]1c1ccc(CO)cc1`, for which the composite z-score in test [1] is 1.75 (inactive); in test [2], 0.595. Further, the z-score is -1.22 in test [3], -4.93 (inactive) in test [4], -0.152 (inactive) in test [5] and 0.187 (inactive) in test [6].
As for `COC(=O)[C@@]1(Cc2ccc(F)cc2)[C@H]2c3cc(C(=O)N(C)C)n(Cc4ccc(C)c(F)c4F)c3C[C@H]2CN1C(=O)c1ccccc1`, the composite z-score is 0.365 (inactive) in test [1] and -0.0688 in test [2]. The z-score in test [3] is -1.13; in test [4], -4.74 (inactive); in test [5], -0.014 (inactive); in test [6], -0.193 (inactive).
Turning to `C=CCC(OC(C)=O)[C@@H]1[C@@H](N(Cc2ccc(-c3ccccc3)cc2)C(=O)c2cccc3ccccc23)c2cc(OCCCO)ccc2N1C(=O)c1ccc2ccccc2n1` (some centres not stated), the composite z-score was -0.0607 (inactive) in test [1] and 0.328 in test [2]. In addition, the z-score is -0.714 in test [3], -1.42 (inactive) in test [4], -0.606 (inactive) in test [5] and -0.368 (inactive) in test [6].
For the molecule `CCOC(=O)C1=CC[C@@H](c2ccc(N(CC)CC)cc2)N(S(=O)(=O)c2ccc(C)cc2)[C@H]1c1ccc([N+](=O)[O-])cc1`, the values for the composite z-score in test [1] and in test [2] were 0.326 (inactive) and 0.357, respectively. In addition, the z-score in test [3] was -2.1; in test [4] it was -1.99 (inactive); in test [5], 0.0638 (inactive); in test [6], -0.244 (inactive).
Turning to `CC(=O)NCCCC[C@@H]1NC(=O)[C@H]2C[C@@H](C(=O)NCCCCCN)[C@@H](c3cccc(OCCO)c3)N2C1=O`, the composite z-score was 0.149 (inactive) in test [1] and 0.654 in test [2]. Also, the z-score in test [3] was 0.184; in test [4] it was -2.28 (inactive); in test [5], -1.11 (inactive); in test [6], -0.661 (inactive).
Regarding `CC1C=C(CCCO)C=C(C(=O)OCCS(C)(=O)=O)C(C(=O)OCCS(C)(=O)=O)=CN1Cc1cccc(OC(F)(F)F)c1` (configuration not stated), the composite z-score is 0.392 (inactive) in test [1] and -0.0318 in test [2]. Further, the z-score was -2.67 in test [3], -7.2 (inactive) in test [4], -0.0917 (inactive) in test [5] and 0.397 (inactive) in test [6].
With `CC(C)=CCCC(C)=CC(O)C1C=CC2C(=O)N(c3ccccc3)C(=O)C2N1Nc1ccc([N+](=O)[O-])cc1` (configuration not stated), the composite z-score in test [1] was 0.174 (inactive); in test [2], 0.817. The z-score is -0.0908 in test [3], -4.57 (inactive) in test [4], 0.458 (inactive) in test [5] and -0.178 (inactive) in test [6].
Take `C=CCN1C(=O)[C@@]2(O[C@@H](CCn3cc([C@H](O)c4ccccc4)nn3)[C@H]([Si](C)(C)c3ccc(OC)cc3)[C@H]2C)c2cc(NC(=O)c3ccc(OC)cc3)ccc21`: the composite z-score in test [1] was 0.593 (inactive); in test [2], 0.189. For the same molecule, the z-score was -2.7 in test [3], -4.41 (inactive) in test [4], 0.24 (inactive) in test [5] and -0.338 (inactive) in test [6].
Turning to `CC1CC/C=C\[C@H]2OC34C=CCN(Cc5ccccc5)C(=O)[C@H]3N(CCO)C(=O)[C@@H]4C2C(=O)O1` (some centres not stated), the composite z-score in test [1] was 0.449 (inactive); in test [2], 0.108. Besides, the z-score in test [3] is -1.56; in test [4], -4.51 (inactive); in test [5], -0.455 (inactive); in test [6], -0.466 (inactive).
Turning to `COc1ccccc1CN1C(=O)c2ccccc2[C@@H](C(=O)NCC(C)C)[C@@H]1c1ccc(CO)cc1`, the composite z-score in test [1] is 0.25 (inactive); in test [2] it was 0.791. The z-score is -1.24 in test [3], -1.48 (inactive) in test [4], 0.0947 (inactive) in test [5] and 0.525 (inactive) in test [6].
Consider `CCN(CC)c1ccc(N2CC=CC34O[C@@H]5/C=C\CCCOC(=O)C5[C@H]3C(=O)N(CCCCCO)[C@@H]4C2=O)cc1` (some centres not stated), for which the composite z-score is -0.0261 (inactive) in test [1] and 0.0595 in test [2]. Moreover, the z-score was 1.98 in test [3], -5.15 (inactive) in test [4], -0.0764 (inactive) in test [5] and 0.34 (inactive) in test [6].
Turning to `C[N+](C)(C)CCCCCCNC(=O)[C@@H]1C[C@@H]2C(=O)NCC(=O)N2[C@@H]1c1ccc(O)cc1`, the figures for the composite z-score in test [1] and in test [2] were 0.842 (inactive) and 0.87, respectively. In addition, the z-score was 0.627 in test [3], -1.98 (inactive) in test [4], 1.34 (inactive) in test [5] and 0.992 (inactive) in test [6].
Consider `CCCCC(=C=CC[C@H](O)c1ccccc1OCCO)C[C@H](O)c1ccccn1`, for which the composite z-score in test [1] is 0.418 (inactive); in test [2], 0.318. In addition, the z-score is -0.966 in test [3], -3.35 (inactive) in test [4], 0.305 (inactive) in test [5] and 0.113 (inactive) in test [6].
Consider `CN(C)C(=O)[C@@]1(CCS(=O)(=O)c2ccccc2)N=C(c2ccc(OCCCO)cc2)O[C@H]1c1ccccc1CN=[N+]=[N-]`, for which the composite z-score in test [1] is 1.41 (inactive); in test [2], 0.653. The z-score in test [3] is -2.48; in test [4], -5.32 (inactive); in test [5] it was -0.359 (inactive); in test [6], -0.243 (inactive).
